{
  "source": "PubChem BioAssay",
  "note": "Activity calls are given as the source filed them. No rule for the calls is given here.",
  "data": [
    {"experiment": "inhibitors of hydroxyurea-induced Chk1 phosphorylation, primary screen, imaging, HeLa, phospho-Chk1 antibody, percent positive cells (AID 1186)", "settings": "hydroxyurea-induced phospho-Chk1 immunofluorescence imaging, higher = more signal", "values": [
      {"smiles": "O=C(C1N=C(c2ccc(OCCCO)cc2)N(c2ccccc2)O1)N1CCOCC1", "note": "(configuration not stated)", "z-score": "-0.554 (inactive)"},
      {"smiles": "CC(C)N1C(=O)c2ccccc2[C@](C)(C(=O)NCc2ccccc2)[C@@H]1c1ccc(CO)cc1", "z-score": "0.0268 (inactive)"},
      {"smiles": "COCCn1c(C(=O)N2CCCC2)cc2c1C[C@H]1CN(C(=O)c3ccccc3)[C@@](Cc3ccc(F)cc3)(C(=O)OC)[C@@H]21", "z-score": "0.0536 (inactive)"},
      {"smiles": "C=C(/C(=C/C[C@@H](OC(C)=O)c1ccc(OCCO)cc1)c1cnc2ccccc2c1)C(C)C", "z-score": "-1.03 (inactive)"},
      {"smiles": "[N-]=[N+]=NCc1ccccc1C[C@]1(C(=O)N2CCOCC2)N=C(c2ccc(OCCCO)cc2)O[C@H]1c1ccccc1N=[N+]=[N-]", "z-score": "-0.551 (inactive)"},
      {"smiles": "CC(=O)NCCCC[C@@H]1NC(=O)[C@@H]2C[C@H](C(=O)NCCCCCCNC(=O)CS)[C@H](c3cccc(OCCO)c3)N2C1=O", "z-score": "-0.223 (inactive)"},
      {"smiles": "C=CCOC(=O)[C@@H]1[C@H]2C(=O)O[C@H](c3ccccc3)[C@H](c3ccccc3)N2[C@H](c2ccc(OCCOC(=O)[C@@H]3C[C@@H]4C(=O)N[C@@H](CCCC[N+](C)(C)C)C(=O)N4[C@@H]3c3cccc(OCCO)c3)cc2)[C@@]12C(=O)Nc1ccc(I)cc12", "z-score": "-0.558 (inactive)"},
      {"smiles": "CC(C)C[C@H]1NC(=O)[C@@]23C(=O)N[C@@H](Cc4ccccc4)C2[C@H](C)[C@@]2(C)O[C@H]2C3/C=C/C/C=C\\CNC(=O)[C@H](Cc2ccccc2)NC1=O", "note": "(some centres not stated)", "z-score": "-0.0464 (inactive)"},
      {"smiles": "C=CCN1C(=O)[C@]2(O[C@H](CCO)[C@@H]([Si](C)(C)c3ccc(OC)cc3)[C@@H]2C)c2cc(N3C(=O)c4cccc5cccc3c45)ccc21", "z-score": "-2.42 (inactive)"},
      {"smiles": "O=C1OCC=C[C@H]2OC34C=CCN(c5ccc6ccccc6c5)C(=O)[C@H]3N(CCCCCCO)C(=O)[C@@H]4[C@@H]12", "note": "(some centres not stated)", "z-score": "-0.261 (inactive)"},
      {"smiles": "CC(=O)N1Cc2ccccc2C[C@@]2(COC(c3ccc(OCCCO)cc3)=N2)C1=O", "z-score": "-1.01 (inactive)"},
      {"smiles": "CCCCCC1=C2CNC(CCC)(C(=O)OC)C=C2C(C)C1=O", "note": "(configuration not stated)", "z-score": "0.138 (inactive)"},
      {"smiles": "COC(=O)[C@@]1(Cc2ccc(OC)cc2)[C@H]2c3cc(C(=O)N4CCCC4)n(Cc4ccc(OC)c(OC)c4)c3C[C@H]2CN1C(=O)c1ccccc1", "z-score": "0.666 (inactive)"},
      {"smiles": "CCCC[C@H]1OB(O)C[C@H]2C1=C(COc1ccccc1)C[C@H]1C(=O)N(C)C(=O)[C@H]12", "z-score": "-0.267 (inactive)"},
      {"smiles": "C=C(CCCC)C(=O)CC[C@H](OC(C)=O)c1cccc(OCCO)c1", "z-score": "-0.0717 (inactive)"},
      {"smiles": "CCCCC(O)C1C=CC2C(=O)N(c3ccccc3)C(=O)C2N1Nc1ccccc1F", "note": "(configuration not stated)", "z-score": "0.772 (inactive)"},
      {"smiles": "CN(C)CCCCCCNC(=O)[C@@H]1C[C@@H]2C(=O)N[C@@H](CCCCN)C(=O)N2[C@@H]1c1cccc(OCCO)c1", "z-score": "-1.14 (inactive)"},
      {"smiles": "O=C(NCc1ccccc1)[C@@H]1c2ccccc2C(=O)N(CC23CC4CC(CC(C4)C2)C3)[C@H]1c1ccc(CO)cc1", "z-score": "-0.221 (inactive)"},
      {"smiles": "COc1ccc(C(=O)Nc2ccc(CN3C(=O)[C@@]4(O[C@@H](CCn5cc([C@H](O)c6ccccc6)nn5)[C@H]([Si](C)(C)c5ccc(OC)cc5)[C@H]4C)c4ccccc43)cc2)cc1", "z-score": "-0.0665 (inactive)"},
      {"smiles": "C=C/C=C/[C@H]1C(=C)CN([C@@H](Cc2ccccc2)C(=O)OC)[C@@H]1[C@H](O)Cc1ccccc1", "z-score": "-0.0246 (inactive)"},
      {"smiles": "CCCCCN1CC=CC23O[C@@H]4/C=C\\CCCOC(=O)C4[C@H]2C(=O)N(C(CO)C(C)C)[C@@H]3C1=O", "note": "(some centres not stated)", "z-score": "-0.609 (inactive)"},
      {"smiles": "CS(=O)(=O)CCOC(=O)C1=CC(CCCO)=CC(c2ccc(CN3CCCC3)cc2)N(Cc2cc3c(cc2Br)OCO3)C=C1C(=O)OCCS(C)(=O)=O", "note": "(configuration not stated)", "z-score": "-1.45 (inactive)"},
      {"smiles": "C=CC[C@]1(C(=O)NCCCOC)N=C(c2ccc(OCCCO)cc2)O[C@H]1c1ccccc1N=[N+]=[N-]", "z-score": "-0.432 (inactive)"},
      {"smiles": "[N-]=[N+]=NCc1ccccc1[C@@H]1OC(c2ccc(OCCCO)cc2)=N[C@]1(CCS(=O)(=O)c1ccccc1)C(=O)NCc1ccccc1", "z-score": "0.21 (inactive)"},
      {"smiles": "CCCC=C(CCC)[C@@H](NC(=O)Oc1ccc(F)cc1)c1ccc(C(=O)OC)cc1", "z-score": "0.239 (inactive)"},
      {"smiles": "CCCCCN1CC=CC23O[C@@H]4/C=C\\CCCOC(=O)C4[C@H]2C(=O)N(CCCO)[C@@H]3C1=O", "note": "(some centres not stated)", "z-score": "-0.297 (inactive)"},
      {"smiles": "CC(C)(C)OC(=O)CC[C@@]1(C(N)=O)N=C(c2ccc(OCCCO)cc2)O[C@@H]1c1ccccc1", "z-score": "0.335 (inactive)"}
    ]}
  ]
}
